These results are taken from PubChem BioAssay AID743445 (Broad Institute, 2014).

In all, about 310,000 compounds went through this assay and about 1,700 (0.55%) were called active. The sample holds actives, similar compounds and a random draw of the others, so the mix is not that of the screen. A number with no mark means an inactive call. No stated cut-off is given here; in the data, active means inhibition above about 50%; inactive means the rest.

As usually defined, the inhibition is the drop in the measured response relative to a control, in per cent.

The experiment deals with Histone-lysine N-methyltransferase NSD2 (Homo sapiens) (UniProt O96028). As to the kind of experiment: blockers of NSD2 lysine methylation activity – biochemical, AlphaScreen, single concentration, set 2, primary screen (AID 743445). As to conditions: NSD2 peptide methylation, 120 min, at 12.5 µM, stronger effect = higher value.
Chain of Histone-lysine N-methyltransferase NSD2 (Homo sapiens) (O96028 whole entry, looked up): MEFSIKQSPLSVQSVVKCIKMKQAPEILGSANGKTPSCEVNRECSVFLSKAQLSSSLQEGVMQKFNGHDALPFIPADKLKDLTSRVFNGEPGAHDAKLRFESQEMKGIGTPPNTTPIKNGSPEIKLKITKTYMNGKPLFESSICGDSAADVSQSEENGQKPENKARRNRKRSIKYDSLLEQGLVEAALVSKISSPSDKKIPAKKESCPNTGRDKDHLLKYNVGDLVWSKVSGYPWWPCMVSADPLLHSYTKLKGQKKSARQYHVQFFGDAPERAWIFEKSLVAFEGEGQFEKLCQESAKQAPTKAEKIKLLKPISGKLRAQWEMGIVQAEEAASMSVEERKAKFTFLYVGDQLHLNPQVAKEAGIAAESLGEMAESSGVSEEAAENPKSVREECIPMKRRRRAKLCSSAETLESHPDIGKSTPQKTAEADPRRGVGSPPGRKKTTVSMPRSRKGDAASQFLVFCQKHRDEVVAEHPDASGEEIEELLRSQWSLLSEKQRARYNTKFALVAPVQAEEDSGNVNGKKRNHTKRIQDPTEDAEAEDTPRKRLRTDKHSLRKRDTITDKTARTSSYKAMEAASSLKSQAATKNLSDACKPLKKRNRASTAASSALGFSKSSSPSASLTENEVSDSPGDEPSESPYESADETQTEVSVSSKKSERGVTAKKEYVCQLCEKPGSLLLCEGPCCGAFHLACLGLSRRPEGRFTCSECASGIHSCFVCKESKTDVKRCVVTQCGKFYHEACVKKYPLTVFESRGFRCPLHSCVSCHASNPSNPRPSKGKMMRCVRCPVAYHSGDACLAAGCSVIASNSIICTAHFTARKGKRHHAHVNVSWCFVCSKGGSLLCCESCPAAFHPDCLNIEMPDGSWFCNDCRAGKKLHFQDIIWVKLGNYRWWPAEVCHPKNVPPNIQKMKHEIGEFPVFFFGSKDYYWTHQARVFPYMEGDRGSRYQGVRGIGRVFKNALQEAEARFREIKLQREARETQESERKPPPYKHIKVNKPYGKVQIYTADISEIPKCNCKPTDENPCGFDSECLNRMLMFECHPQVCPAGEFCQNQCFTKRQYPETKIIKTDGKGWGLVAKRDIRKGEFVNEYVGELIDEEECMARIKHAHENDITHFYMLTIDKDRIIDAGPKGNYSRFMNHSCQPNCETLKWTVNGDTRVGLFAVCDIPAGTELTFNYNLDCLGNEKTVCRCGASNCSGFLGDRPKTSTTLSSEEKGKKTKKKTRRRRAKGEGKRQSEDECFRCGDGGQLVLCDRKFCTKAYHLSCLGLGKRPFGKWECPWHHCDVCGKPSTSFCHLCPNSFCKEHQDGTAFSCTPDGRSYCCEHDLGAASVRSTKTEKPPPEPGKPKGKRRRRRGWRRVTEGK
Regarding `CCOc1ccc2nc(NC(=O)C3CC3)sc2c1`, the inhibition was -0.715%.
Take `Cc1cc(C)cc(N(CC(=O)NCCSCc2ccco2)S(C)(=O)=O)c1`: the inhibition was 7.95%.
As for `Cc1ccc(C(=O)C2CCN(CC(=O)NCCC(C)C)CC2)cc1`, the inhibition was -1.14%.
As for `COc1ccc(-n2c(COc3ccccc3)nnc2SCC(=O)Nc2ccc3c(c2)OCO3)cc1`, the inhibition is -0.703%.
Turning to `O=C(NC(c1ccc(Cl)cc1)c1cnccn1)C1CCN(Cc2ccc(Cl)cc2)CC1` (configuration not stated), the inhibition was -0.128%.
Turning to `Nn1c(SCC(=O)N2c3ccccc3Sc3ccccc32)nnc1-c1n[nH]c2c1CCC2`, the inhibition is 14.3%.
As for `O=c1[nH]c(CN2CCOCC2)nc2cc(Cl)ccc12`, the figure is 108% (active).
As for `CCOc1ccc(-n2c(SCC(=O)Nc3cc(C)c(NC(=O)c4ccccc4)cc3OC)nnc2-c2cccc(Cl)c2)cc1`, the figure is 1.66%.
With `COc1ccccc1N(C)S(=O)(=O)c1ccc(C(=O)N2CCC(C(N)=O)CC2)cc1`, the inhibition was -2.68%.
In the case of `COc1cccc(-c2cc3nc(NCc4ccccc4OC)n(C)c(=O)c3s2)c1`, the inhibition is -2.63%.
The value for `CN(C(=O)CN1C(=O)S/C(=C\c2ccccc2F)C1=O)C1CCS(=O)(=O)C1` (configuration not stated) was 71.1% (active).
`O=C(Cc1ccccc1)NC(=S)Nc1ccc(N2CCCCC2)cc1`: the inhibition was 0.281%.
For `COCC(C)n1c(SCc2ccc(C(=O)OC)o2)nc2ccccc2c1=O` (configuration not stated), the inhibition is -0.047%.
With `COc1cc(C(=O)Nn2c(CC(C)C)nc3ccccc3c2=O)cc(OC)c1OC`, the inhibition is -1.2%.
As to `O=C1C(Cl)=C(Oc2ccccc2)C(=O)c2ccccc21`, the inhibition was 101% (active).
Regarding `CCc1nc2ccc(C(=O)NCCNC(C)=O)cn2c1N(CC)Cc1cccc(Br)c1`, the inhibition was 1.25%.
As for `Cc1[nH]n(-c2ccccc2)c(=O)c1N=Nc1ccccc1C(=O)N1CCCCC1`, the figure is 56.8% (active); as for `Cc1nc([N+](=O)[O-])cn1CC(=O)Nc1ccc2c(c1)OCO2`, -1.66%; as for `CCCCN(C=O)c1c(CC)nc2c(OCc3ccccc3C(=O)OC)cccn12`, 2.37%.
Consider `Cn1ncc2c(Nc3cccc4ccccc34)ncnc21`, for which the inhibition was 58.9% (active).
As for `COC(=O)c1ccccc1-n1cc(COC(=O)NCCc2ccccc2)nn1`, the figure is -1.58%.
Take `COC(=O)CCCCC1=CCC2C(=O)C=C(O)C2C1` (configuration not stated): the inhibition is 62.2% (active).
In the case of `CN(CCc1ccccc1)C(=O)Cn1nc(-c2ccccc2)ccc1=O`, the inhibition is 4.36%.
For `O=C(O)c1ccccc1/C=N/Nc1ccc(S(=O)(=O)Nc2ccc(Cl)cc2)cc1[N+](=O)[O-]`, the inhibition was 14.9%.
Consider `Cc1ccc(-n2c(COc3ccccc3)nnc2SCC(=O)Nc2ccc3c(c2)OCCO3)cc1`, for which the inhibition was 5.45%.
`CC(C)NC(=O)C1(C)CCCCCN1C(=O)c1ccc(-c2ccccc2)cc1` (configuration not stated): the inhibition was -1.44%.
The value for `O=C(CN1CCC(O)(c2ccccc2)CC1)Nc1ccc2c(c1)OCCO2` was -3.29%.
For `Cc1ccccc1-n1nc(C)c2cc(C(=O)NC3CC3)sc21`, the inhibition was 0.032%.
As for `Clc1ccc(C2=CSC3=Nc4cccc5cccc(c45)N23)cc1`, the inhibition is 125% (active).
In the case of `CC1CCN(CCC(=O)Nc2ccccc2)CC1`, the inhibition is 51.1% (active).
As for `COC(=O)c1ccccc1N=Nc1c(C)[nH][nH]c1=O`, the inhibition was 0.329%.
As to `Oc1c(C=Nc2cccc3nsnc23)ccc2ccccc12`, the inhibition is 109% (active).
The value for `COc1ccc(OC)c(NC(=O)CCN2CCC(C)CC2)c1` was 0.958%; that for `CCc1ccccc1NC(=O)CSc1nnc(-c2cccs2)o1` was 3.02%; that for `Cc1ccc(-c2nc(C3CCCN(S(=O)(=O)c4ccc(Br)s4)C3)no2)cc1` (configuration not stated) was -7.73%.
The value for `Cc1nnc(SCC(=O)NCc2cccs2)[nH]c1=O` was -1.95%; that for `CCCOc1ccc(F)cc1-c1cc(C(=O)NCc2ccc(F)cc2)[nH]n1` was 19.4%.
For `Cc1cc(C)cc(NC(=O)N2CCC(N(C)CCC(C)C)CC2)c1`, the inhibition is 6.38%.
For `COC(=O)c1ccc(CSc2nnc(N)s2)o1`, the inhibition was -2.67%.
As to `Clc1ccc(-n2c(SC/C=C/c3ccccc3)nnc2-c2ccco2)cc1`, the inhibition was 1.46%.
As for `O=C(CSc1nnc(-c2ccccc2O)o1)NC1CCCCC1`, the figure is 55.7% (active); as for `COc1cccc(-c2ccc3c(c2)N(Cc2ccccc2OC)C(=O)C(C)S3)c1` (configuration not stated), -0.375%; as for `N#Cc1ccc(CSc2nnc(-c3ccccn3)n2-c2ccc(Cl)cc2)cc1`, 3.24%.
In the case of `Cc1occc1-c1nnc(SCC(=O)NC2CCCCC2)o1`, the inhibition is 0.775%.
Consider `Cc1cc(NS(=O)(=O)c2ccc(NC(=O)CSc3nnc(SCc4ccc(F)cc4)s3)cc2)nc(C)n1`, for which the inhibition is 1.71%.
As for `C[C@H]1CCC/C=C/C(=O)c2c(O)cc(O)cc2CC(=O)O1`, the inhibition is 5.2%.
`CC1(C(=O)Nc2cccc(Oc3ccccc3)c2)CCN1Cc1ccccc1Cl` (configuration not stated): the inhibition was -0.732%.
As for `COc1ccc(-c2cc(NC=O)c3ncc(-c4cc(OC)c(OC)c(OC)c4)n3c2)c(OC)c1`, the figure is 2.63%; as for `CC1CCN(c2ccc(C(=O)O)cc2NS(=O)(=O)c2ccc(Br)s2)CC1`, 1.4%; as for `Cc1ccc(C(=O)Cn2cc([N+](=O)[O-])nc2C)cc1`, 55.2% (active).
Take `Cn1ncc2c(NNC(=O)Cc3cccc4ccccc34)ncnc21`: the inhibition is -5.08%.
`CCOc1ccccc1Nc1nnc(SCc2ccc(C(=O)OC)o2)s1`: the inhibition was 103% (active).
With `O=C(OCC(=O)N1CCN(c2ccccc2)CC1)c1ccc([N+](=O)[O-])s1`, the inhibition is 1.02%.
On to `COc1ccc(-n2c(COc3ccc(C)cc3)nnc2SCC(=O)Nc2ccc(Oc3ccccc3)cc2)cc1`, for which the inhibition is 0.031%.
Take `COc1cccc(CSc2nnc(-c3cccnc3)n2Cc2ccccc2)c1`: the inhibition is 2.07%.
The value for `Cc1sc2ncnc(SCC(=O)NC3CCS(=O)(=O)C3)c2c1C` (configuration not stated) was -1.67%; that for `O=C(/C=C/c1ccc(Cl)cc1Cl)NCc1ccco1` was 57.4% (active); that for `Cc1cccc(OCC(=O)NCCCNC(=O)c2ccccn2)c1` was 1.46%.
With `COc1cc(C(=O)OCc2ccc([N+](=O)[O-])cc2)cc(OC)c1OC`, the inhibition was -0.924%.
Turning to `Cc1coc2c(O)cc3c(c12)OC1(N2CCCCC2)C(=O)NCCCC31` (configuration not stated), the inhibition was 75.1% (active).
`COC(=O)CNC(=O)c1ccccc1[N+](=O)[O-]`: the inhibition was 0.597%.
On to `COc1ccc(CSc2nnc(SCC(=O)Nc3ccccc3C(F)(F)F)s2)cc1`, for which the inhibition is 0.831%.
As for `O=C(NCC1COc2ccccc2O1)c1ccc(NC(=O)c2cc(F)ccc2F)cc1` (configuration not stated), the inhibition is -0.735%.
In the case of `CC(=O)N1CCCN(C2=Nc3ccccc3Sc3ccccc32)CC1`, the inhibition was 0.906%.
Consider `CCOC(=O)CCCNC(=O)COC(=O)/C=C/c1ccc2c(c1)OCO2`, for which the inhibition was -2.71%.
For `COc1cc(C(C)=O)ccc1OC(C)C(=O)Nc1ccc(S(=O)(=O)N2CCCC2)cc1` (configuration not stated), the inhibition was -0.04%.
The value for `COc1cc(C(=S)NC2CCCCC2)ccc1O` was 6.51%.
The value for `CCN(CC)CCn1c2ccc(Cl)cc2c2nc(C)sc21` was 14.7%.
For the compound `CSc1ccc(CN2CCC2(C)C(=O)Nc2ccc(C)c(O)c2)cc1` (configuration not stated), the inhibition was -2.34%.
For the compound `O=C(N/N=C/c1cccnc1)c1cc2ccccc2cc1O`, the inhibition is 4.16%.
As for `CN(C)C(=O)N1CCN(C(=O)[C@@H](Cc2ccccc2)NC(=O)[C@H]2O[C@@H](n3ccc(N)nc3=O)[C@H](O)[C@@H]2O)CC1`, the inhibition is -3.38%.
With `O=C(Nc1ccc(N2CCOCC2)cc1)C1=COCCO1`, the inhibition was -0.182%.
For the compound `O=C(NC1=CC(=O)c2ccccc2C1=O)c1ccccc1`, the inhibition is 40.2%.
Turning to `C=CCn1c(=NC(=O)c2ccc(S(=O)(=O)N3CCCC3)cc2)sc2cc(NC(C)=O)ccc21`, the inhibition is 96.1% (active).
Consider `O=C(CSc1nnc(-c2ccccc2)n1Cc1ccco1)Nc1ccccc1-c1ccccc1`, for which the inhibition was 6.7%.
As to `Cc1ccc(NC(=O)C(C)Sc2nc(C)cs2)cc1` (configuration not stated), the inhibition was -1.63%.
As for `CN(C)c1ccc(/C=N/Nc2cc(N3CCOCC3)nc(N3CCOCC3)n2)cc1`, the figure is 4.94%.
For the compound `O=C(NCCC1=CCCCC1)C1CCN(S(=O)(=O)c2ccc(Cl)s2)CC1`, the inhibition is -2.83%.
On to `Cc1ccccc1CS(=O)(=O)Cc1ccc(C(=O)Nc2ccc(Cl)cc2)o1`, for which the inhibition is 1.09%.
On to `CCN(CC)CCCNC(=O)c1cc(-c2cccc(Cl)c2)on1`, for which the inhibition is 63.4% (active).
On to `COC(=O)c1c(-c2cccs2)csc1NC(=O)CSc1ncnc2sc(C)c(C)c12`, for which the inhibition is -3.04%.
The value for `Cc1c(CC(=O)N2CCN(C(=O)C3COc4ccccc4O3)CC2)c(=O)oc2c(O)c(O)ccc12` (configuration not stated) was 125% (active); that for `CCCC1CCC2(CCCN2CCOC(=O)NCc2ccccc2)CC1` (configuration not stated) was -1.02%.
As for `CC(=O)Nc1ccc(-c2ccnc3c2CC(C(=O)NC(C)C)O3)cc1` (configuration not stated), the figure is -0.999%; as for `CCOc1ccc(C(CC(=O)O)NC(=O)C23CC4CC(CC(C4)C2)C3)cc1OC` (configuration not stated), 73.2% (active).
As for `O=C(Cn1cc(C(F)(F)F)ccc1=O)Nc1ccc2c(c1)OCCO2`, the inhibition was 58% (active).
As for `CN1CCN(c2ccc(S(=O)(=O)N3CCCCC3)cc2NC(=O)Cc2ccccc2F)CC1`, the figure is 1.27%; as for `Cc1nc2c(OCc3cccc(Cl)c3)cccn2c1N(C)CC1CC1`, 1.55%; as for `O=C(NCCCn1ccnc1)C1CCCN(S(=O)(=O)c2cc(Cl)ccc2Cl)C1` (configuration not stated), -2.69%.
For the compound `CC(=O)Nc1ccc(S(=O)(=O)N2CCSCC2)cc1`, the inhibition was -0.875%.
Turning to `Cc1cccc(NC(=O)CSCC(=O)Nc2nnc(C3CC3)s2)c1`, the inhibition was 1.4%.
`Cc1cc(C)cc(C(=O)NCCN2CCOCC2)c1`: the inhibition was 4.87%.
